Screening results as filed in PubChem.
Shown are actives, neighbours in structure and some others; about 5.2% of the full set was active somewhere.
Tau FP inhib = qHTS for Inhibitors of Tau Fibril Formation, Fluorescence Polarization; K18 P301L tau heparin fibrillization, Alexa594 FP, 6 h; Microtubule-associated protein tau (Homo sapiens), P10636; AID 1468, 2008; 0.39% of 280,000 active; Potency, µM (top dose mostly 57.7 µM), actives largely listed as inhibitors; note: nearly all actives have a fitted effect of over 55% in size
Target sequence (P10636 561-689 P618L limits assumed): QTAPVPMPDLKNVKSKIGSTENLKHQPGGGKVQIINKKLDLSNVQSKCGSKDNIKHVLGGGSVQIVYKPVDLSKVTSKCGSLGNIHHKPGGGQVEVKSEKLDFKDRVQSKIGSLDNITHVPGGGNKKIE
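Recombinant K18 P301L […], labeled with Alexa 594 at 0.24 uM over 15 uM unlabeled; heparin inducer 20 uM final; 37 C, 6 hr; FP endpoint.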
Sfp PPTase inh = qHTS Assay for Inhibitors of Bacillus subtilis Sfp phosphopantetheinyl transferase (PPTase); Potency, µM, hits mostly inhibitors; Biochemical Sfp PPTase activity, qHTS; 3.5% of 310,000 active; 4'-phosphopantetheinyl transferase ffp (Bacillus subtilis), Q9F4F7; AID 1490, 2009;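 note: the enzyme is Sfp with the accession as filed and its product quenches rhodamine fluorescence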
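Buffer: 50 mM Hepes-Na pH 7.6, 10 mM MgCl2, 0.01% Nonidet P-40, 0.01% BSA. Enzyme 15 nM, pre-exposed to compound 15 min; substrates then added and fluorescence change tracked over 30 min.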
FBPA coupling cs = qHTS Assay for Inhibitors of Fructose-1,6-bisphosphate Aldolase from Giardia Lamblia: Coupling assay counterscreen | activity change, negative = inhibition, % at 58.2 µM, hits read low | coupling enzyme system counterscreen, AmpLite Red fluorescence | 0.67% of 290,000 active; in the data active = activity change below about -30%
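First, compound is pin-transferred into glyceraldehyde-3-phosphate coupling-enzyme reagent at 57.5 uM final and held 10 min at RT. Next, substrate, coupling system and AmpLite Red are added. After 20 min RT, fluorescence (525/598 nm) is read.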
Tau fluor cs = Counterscreen qHTS for Inhibitors of Tau Fibril Formation, Fluorescence Polarization; tau K18 P301L Alexa594 fluorescence, heparin fibrillization; Potency, µM (doses to about 57.7 µM); 0.93% of 280,000 active; note: nearly all actives have a fitted effect of over 55% in size
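Human K18 P301L tau (15 uM unlabeled plus 0.24 uM Alexa 594-labeled, final) in 100 mM sodium acetate pH 7 was mixed with compound and 20 uM heparin and incubated 6 hr at 37 C.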
Tau fibril ThT = qHTS for Inhibitors of Tau Fibril Formation, Thioflavin T Binding; Microtubule-associated protein tau (Homo sapiens), P10636; recombinant tau K18 P301L (four-repeat tau fragment), heparin-induced fibrillization, ThT fluorescence; Potency, µM (doses to about 57.4 µM), most hits filed as inhibitors; 2.1% of 270,000 active; note: nearly all actives have a fitted effect of over 55% in size
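Tau K18 P301L fragment (15 uM unlabeled plus 0.24 uM Alexa 594-labeled) in 100 mM sodium acetate pH 7 with compound, fibrillization induced by 20 uM heparin for 6 hr at 37 C. Thioflavin T (30 uM) added, fluorescence read after 1 hr (ex 450, em 510 nm).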
Each line names hits and unclear results; the compound was inactive in the other large screens; [ ] = another dose, or the depositor's remark. Unless noted, calls come from the whole dose curve; as a rule, active = well fitted curve in the direction sought with a large enough effect; inconclusive = small, poorly fitted or top-dose-only effect, or another doubt; inactive = no such curve, though single readings can be large; an effect the other way counts as inactive or inconclusive.

O=c1[nH]c(=S)n(Cc2ccco2)c(O)c1C=NCc1cccs1	none
Cc1ccc(C(=O)Nc2c(C(=O)Nc3ccc(C)c(C)c3)sc3nc(C)cc(C)c23)cc1	Tau fluor cs inconclusive, Tau fibril ThT inconclusive (no result: Sfp PPTase inh, FBPA coupling cs)
CCn1c(O)c(/C=N/NC(=O)c2ccncc2)c(=O)n(CC)c1=S	Sfp PPTase inh 79.4µM
CCCN1CCC[C@@H]2Cc3cn[nH]c3C[C@H]21	Sfp PPTase inh inconclusive
CN(C)c1ccc(/C=C2\CCCN=C2c2cccnc2)cc1	Tau fibril ThT inconclusive
NC1CCc2cc(O)c(O)cc2C1 (stereo not given)	Tau FP inhib inconclusive, Sfp PPTase inh 39.8µM, Tau fluor cs inconclusive, Tau fibril ThT inconclusive (no result: FBPA coupling cs)
C[C@@H]1O[C@@H](O[C@H]2CC[C@]3(C=O)C4CC[C@]5(C)[C@@H](C6=CC(=O)OC6)CC[C@]5(O)[C@@H]4CC[C@]3(O)C2)[C@H](O)[C@H](O)[C@H]1O (stereo not given in full)	none
COc1ccc(C(=O)N2CCOCC2)cc1S(=O)(=O)N1CCC(C)CC1	none
O=C1C=CC(=O)C=C1	none (no result: Sfp PPTase inh, FBPA coupling cs)
COCCCNC(=O)c1c(NC(=O)c2ccco2)n(Cc2ccccc2)c2nc3ccccc3nc12	Tau FP inhib inconclusive, Tau fluor cs inconclusive, Tau fibril ThT inconclusive
Cc1cc(N2CCCCC2)nc2ccc(NC(=O)/C=C/c3ccc(OC(C)C)cc3)cc12	Tau fluor cs 8.91µM[quencher], Tau fibril ThT 2.82µM (no result: Sfp PPTase inh, FBPA coupling cs)
COc1ccc(C(=O)Oc2cccc3cccnc23)cc1S(=O)(=O)N1CCOCC1	Sfp PPTase inh 44.7µM
C[C@]12CC[C@H]3[C@@H](CCC4=CC(=O)CC[C@@H]43)[C@@H]1CC[C@@H]2O	none
Cc1ccc2c(c1)CC1(CN2C)C(=O)NC(=O)N(CCC2=CCCCC2)C1=O (stereo not given)	Tau FP inhib inconclusive, Tau fibril ThT 25.1µM
CC1=C2C(=CO[C@H](C)[C@H]2C)C(=O)C(C(=O)O)=C1O	Tau fibril ThT inconclusive
C=CC(C)(C)c1c2c(c(O)c3c(=O)c4ccc(O)c(O)c4oc13)C=CC(C)(C)O2	Tau FP inhib inconclusive, Tau fluor cs 15.8µM[quencher], Tau fibril ThT inconclusive
CC(C)C(C)/C=C/C(C)C1CCC2C3=CC=C4CC(O)CCC4(C)C3CCC21C (stereo not given)	Tau fibril ThT inconclusive
CCC(C)C(=O)OC1C[C@@]2(C)C(c3ccoc3)OC(=O)CC23OC2(C)OC34C(OC(=O)C(C)C)[C@]3(O)C(OC(=O)C5(C)OC5C)[C@]5(C)CC3(O)[C@](C)(C5CC(=O)OC)C14O2 (stereo not given in full)	none
COCCNC(=O)c1c(NC(=O)c2ccc(Br)o2)n(Cc2ccccc2)c2nc3ccccc3nc12	Sfp PPTase inh 28.2µM, FBPA coupling cs -43.8, Tau fibril ThT inconclusive
Cc1ccc2c(c1)=NC(=O)/C(=C/c1c(O)[nH]c(=O)[nH]c1=O)C=2	Sfp PPTase inh 35.5µM
CC1CC2OC2/C=C\C=C/C(=O)Cc2c(Cl)c(O)cc(O)c2C(=O)O1 (stereo not given)	Tau fibril ThT inconclusive
CCN(CC)c1ccc(NC(=O)c2cccc(C)c2)cc1S(=O)(=O)Nc1ccccc1OC	Sfp PPTase inh 12.6µM, Tau fibril ThT inconclusive
Cc1ccc(NC(=O)Nc2ccc3nc(N4CCN(C)CC4)cc(C)c3c2)cc1F	Tau FP inhib inconclusive, Tau fluor cs 7.08µM[quencher], Tau fibril ThT 14.1µM (no result: Sfp PPTase inh, FBPA coupling cs)
O=c1[nH]c(=O)n(Cc2ccco2)c(O)c1C=NCc1cccs1	Sfp PPTase inh 50.1µM
Cc1c(OC(=O)N(C)C)ccc2c1O/C(=C\c1ccco1)C2=O	Sfp PPTase inh 79.4µM (no result: Tau FP inhib, Tau fluor cs, Tau fibril ThT)
COCCNC(=O)c1c(N)n(CCC(C)C)c2nc3ccccc3nc12	FBPA coupling cs -36.0, Tau fluor cs inconclusive
N#Cc1c(/N=C/c2c(O)n(Cc3ccco3)c(=O)[nH]c2=O)sc2c1CCCC2	Tau FP inhib inconclusive, Sfp PPTase inh 79.4µM, Tau fibril ThT 20µM
Nc1ccc(C2(c3ccc(N)cc3)c3ccccc3-c3ccccc32)cc1	Tau FP inhib inconclusive, Tau fluor cs 14.1µM[quencher], Tau fibril ThT inconclusive
O=C1C=CC(=O)C(Cl)=C1	Tau FP inhib 15.8µM, Sfp PPTase inh 3.98µM, Tau fluor cs inconclusive, Tau fibril ThT 11.2µM
C[C@]12CC[C@@H]3c4ccc(OC(=O)N(CCCl)CCCl)cc4CC[C@H]3[C@@H]1CC[C@@H]2O	none (no result: Tau FP inhib, FBPA coupling cs, Tau fluor cs, Tau fibril ThT)
Cc1ccc2c(c1)=C/C(=C\c1c(O)[nH]c(=S)[nH]c1=O)C(=O)N=2	Tau FP inhib inconclusive, Sfp PPTase inh 7.08µM, Tau fibril ThT inconclusive
CCOC(=O)c1c(NS(=O)(=O)c2ccccc2)n(CCCOC)c2nc3ccccc3nc12	Tau FP inhib inconclusive, FBPA coupling cs -39.1, Tau fibril ThT inconclusive
O=C1C=C2C=CC3C[C@@]2(O1)C1CCCCN31 (stereo not given in full)	Tau fibril ThT inconclusive
CCCCNC(=O)c1c(N)n(CCCOC)c2nc3ccccc3nc12	FBPA coupling cs -39.1, Tau fluor cs inconclusive, Tau fibril ThT inconclusive
Cc1ccc2c(c1)CC1(CN2C)C(=O)NC(=O)N(C(C)C)C1=O (stereo not given)	Tau FP inhib inconclusive, Tau fibril ThT inconclusive
O=c1oc(Cl)c(Cl)c2ccccc12	Tau FP inhib inconclusive, Sfp PPTase inh 35.5µM, Tau fibril ThT 11.2µM (no result: FBPA coupling cs)
Cc1ncc(CN2CC=C(c3ccccc3)CC2)c(N)n1	none
Oc1cc2c(cc1O)[C@H]1c3ccccc3CNC1CC2 (stereo not given in full)	Tau fluor cs inconclusive, Tau fibril ThT inconclusive (no result: Sfp PPTase inh, FBPA coupling cs)
CC(=O)O[C@@]12CO[C@@H]1C[C@H](O)[C@@]1(C)C(=O)[C@H](O)C3=C(C)[C@@H](OC(=O)[C@H](O)[C@@H](NC(=O)c4ccccc4)c4ccccc4)C[C@@](O)([C@@H](OC(=O)c4ccccc4)C12)C3(C)C (stereo not given in full)	Sfp PPTase inh 11.2µM (no result: Tau FP inhib, Tau fluor cs, Tau fibril ThT)
CCOP(=O)(OCC)C(NC(=O)c1cccc(C)c1)C(Cl)(Cl)Cl (stereo not given)	none
Cc1cc(N2CCNCC2)nc2ccccc12	none (no result: Tau FP inhib, Tau fluor cs, Tau fibril ThT)
CCOC(=O)N(C)C(=O)CSP(=S)(OCC)OCC	Sfp PPTase inh inconclusive (no result: Tau FP inhib, Tau fluor cs, Tau fibril ThT)
